Assay outcomes from PubChem BioAssay.
APOBEC3A inh – APOBEC3A ssDNA deaminase inhibitors, primary screen, selectivity assay for APOBEC3G inhibitor project, biochemical, FAM/TAMRA oligo cleavage fluorescence. DNA dC->dU-editing enzyme APOBEC-3A (Homo sapiens), P31941. inhibition, % at 20 µM. recombinant A3A, FAM/TAMRA ssDNA deamination fluorescence. 0.41% of 330,000 active;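 active = at least 40% inhibition at 20 µM here, with at most 30% in a related deaminase screen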
Target sequence (P31941 whole entry, looked up): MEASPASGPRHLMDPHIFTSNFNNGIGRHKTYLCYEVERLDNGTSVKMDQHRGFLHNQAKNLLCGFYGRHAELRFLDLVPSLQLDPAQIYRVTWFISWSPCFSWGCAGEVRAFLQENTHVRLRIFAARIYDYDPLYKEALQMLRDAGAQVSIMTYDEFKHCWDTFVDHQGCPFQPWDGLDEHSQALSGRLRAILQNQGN
ADAM10 inh – human ADAM10 inhibitors, primary screen, biochemical, QFRET, HTS; 0.62% of 370,000 active; recombinant ADAM10, EDANS/DABCYL FRET peptide cleavage, 3 h; AID 720582, 2013; Disintegrin and metalloproteinase domain-containing protein 10 (Homo sapiens), O14672; inhibition, % at 7 µM;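 active = inhibition above a per-campaign cutoff equal to the mean of compounds falling between control-based bounds plus 3 SD, cut at about 20% in these data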
CendR NRP1 mod – modulators of CendR peptide binding to NRP-1, primary screen, biochemical, fluorescence polarization, uHTS. FAM-RPARPAR peptide binding to NRP-1. inhibition, % at 25 µM. 0.85% of 360,000 active. AID 602438, 2012;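 active = inhibition or corrected inhibition above about 18%, plus a signal ratio from 0.5 to 1.5, limit read from the data, passing the limit was not always enough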
ADAM17 inh – ADAM17 inhibitors, primary screen, biochemical, QFRET; 0.83% of 370,000 active; recombinant ADAM17, EDANS/DABCYL FRET peptide cleavage; Disintegrin and metalloproteinase domain-containing protein 17 (Homo sapiens), P78536; AID 720648, 2013; inhibition, % at 6.95 µM;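 active = inhibition above the mean of compounds lying between control limits plus 3 SD, set per campaign, cut at about 8.5% in these data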
A3G deaminase – APOBEC3G DNA deaminase inhibitors, primary screen, biochemical, fluorescence, single-stranded DNA substrate, uHTS; DNA dC->dU-editing enzyme APOBEC-3G (Homo sapiens), Q9HC16; recombinant A3G, ssDNA deamination FAM/TAMRA fluorescence; inhibition, % at 20 µM; 0.28% of 330,000 active; AID 493012, 2011;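 active = inhibition of at least 40% at 20 µM, with no more than 30% in the related APOBEC3A deaminase screen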
ADAM10 ctr – ADAM10 inhibitors, counter-screen for ADAM17 exosite inhibitor project, biochemical, FRET, human ADAM10; shares compounds with ADAM17 inh; recombinant ADAM10, EDANS/DABCYL FRET peptide cleavage, 3 h; inhibition, % at 6.95 µM; 47% of 2,900 active; AID 743256, 2014;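 active = mean inhibition over the triplicate runs exceeds the activity threshold set in the earlier primary screen, cut at about 20% in these data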
ADAM17 confirm – ADAM17 inhibitors, hit retest, confirmation, biochemical, QFRET peptide cleavage. shares compounds with ADAM17 inh. 65% of 2,900 active. recombinant ADAM17, EDANS/DABCYL QFRET peptide cleavage. inhibition, % at 6.95 µM;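 active = mean inhibition across replicates above the hit cutoff set in the primary screen, cut at about 8.5% in these data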
Hits are given with their value; i = inactive; nt = no result shown. Compounds with a hit are over-represented: about 2.4% of the library has one in this group of screens.

SMILES	APOBEC3A inh	ADAM10 inh	CendR NRP1 mod	ADAM17 inh	A3G deaminase	ADAM10 ctr	ADAM17 confirm
CCN1C(=O)[C@H]2[C@@H](c3ccc(-c4ccc(C(C)=O)cc4)cc3)N3CCC[C@@]3(C(=O)OC)[C@H]2C1=O	i	i	i	9.7	i	i	i
O=C(Nc1cccc(OC(F)(F)F)c1)C1Cc2c(-c3cccc(F)c3)ccnc2O1 (centres undefined)	nt	i	i	12	nt	35	19
O=C(Cc1cccc(C(F)(F)F)c1)Nc1ccc(S(=O)(=O)N2CCCC2)cc1	i	i	i	i	i	nt	nt
Cc1nc2ccc(C(=O)N3CCN(C(=O)OCc4ccccc4)CC3)cc2n1C1CCCC1	nt	i	nt	i	nt	nt	nt
COc1ccc(NC(=O)c2ccc(S(=O)(=O)N3CCCCC3)cc2)cc1OC	i	i	i	9.0	i	i	10
COc1ccc(NC(=O)C2Cc3c(-c4ccccc4Oc4ccccc4)ccnc3O2)cc1OC (centres undefined)	nt	i	i	i	nt	nt	nt
Cc1ccc(NC(=O)Cn2cc(C(=O)C3CC3)c3ccccc32)c(C)c1	i	i	i	i	i	nt	nt
CSc1nc2ccccc2c(=O)n1C1CCCCC1	i	i	i	i	i	nt	nt
CCc1c(-c2ccc(Cl)cc2)ncn1Cc1cccc(-c2ccccc2)c1	nt	i	i	12	nt	i	i
COc1ccccc1NS(=O)(=O)c1ccc(C)c(NC(=O)c2ccc(S(=O)(=O)N3CCCCCC3)cc2)c1	i	i	i	12	i	36	18
CN(C)CC(=O)N[C@H]1C[C@@H]2O[C@@H](CO)CC[C@@H]2O[C@@H]1CCc1ccc(C2=CCCCC2)cc1	nt	i	nt	i	nt	nt	nt
COc1ccc(C2C(C(=O)Nc3cc(Cl)ccc3F)CCC(=O)N2c2ccc(OC)cc2)cc1 (centres undefined)	nt	i	nt	i	nt	nt	nt
Cc1c(C(=O)OCC(=O)NCCc2ccc(S(N)(=O)=O)cc2)oc2ccccc12	i	i	i	i	i	nt	nt
CC(NC(=O)c1ccco1)C(=O)N1CCN(c2ccccc2)CC1 (centres undefined)	i	i	i	9.2	i	i	i
CC(=O)C1=C(C)N(Cc2ccc(F)cc2)C(=S)NC1c1ccccc1 (centres undefined)	nt	i	nt	i	nt	nt	nt
CCn1c(COc2ccc(C)cc2)nnc1SCc1cccc(C(F)(F)F)c1	nt	i	nt	i	nt	nt	nt
CN(C)/C=N/c1ncnc2c1cnn2-c1ccc(C(F)(F)F)cn1	nt	i	i	9.2	nt	i	i
O=C(NCC1CC1)c1cc(-c2ccccc2)nn1CC1CC(c2cccc([N+](=O)[O-])c2)=NO1 (centres undefined)	i	i	i	i	i	nt	nt
CC(=O)c1cccc(-c2ccnc3c2CC(C(=O)Nc2cccc(Oc4ccccc4)c2)O3)c1 (centres undefined)	nt	i	i	9.4	nt	25	9.9
CCOC(=O)Nc1cc(=O)c([N+](=O)[O-])c(N)[nH]1	nt	i	nt	i	nt	nt	nt
CC1=CC2C3C(=O)N(c4ccccc4)C(=O)C3C1C(=O)C2(O)C(C)C (centres undefined)	nt	i	nt	i	nt	nt	nt
Cc1ccc(NC(=S)NNC(=O)c2c([N+](=O)[O-])c(C)nn2C)cc1	i	i	i	12	i	25	12
O=C1Nc2ccccc2C12OCC(COc1ccc(Cl)cc1)O2 (centres undefined)	i	i	i	11	i	i	i
CCCCCC(=O)N1C[C@@H](n2cc(-c3ccc(F)cc3)nn2)[C@H](O)C[C@@H]1c1ccc(C)cc1	nt	i	i	10	nt	i	9.9
COc1ccc(OC)c(NC(=O)C2CC(C)=C(C)CC2C(=O)O)c1 (centres undefined)	i	i	i	11	i	i	i
